39 targets from the supplement of paper PMC10849652 can be followed below.

Of roughly 8,800 targets only a part is listed; those with a hit were picked by preference. About 0.5% of all pairs of compound and target were hits.

UniProt P22676, sequence (P22676 whole entry, looked up): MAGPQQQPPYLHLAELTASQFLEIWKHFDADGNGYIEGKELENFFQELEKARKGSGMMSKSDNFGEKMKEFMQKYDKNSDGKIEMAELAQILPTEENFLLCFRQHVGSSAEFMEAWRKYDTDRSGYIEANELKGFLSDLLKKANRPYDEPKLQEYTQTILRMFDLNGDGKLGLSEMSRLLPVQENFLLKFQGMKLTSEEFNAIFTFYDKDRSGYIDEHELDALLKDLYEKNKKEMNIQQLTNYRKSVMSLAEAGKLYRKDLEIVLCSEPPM
UniProt O00311, sequence (O00311 whole entry, looked up): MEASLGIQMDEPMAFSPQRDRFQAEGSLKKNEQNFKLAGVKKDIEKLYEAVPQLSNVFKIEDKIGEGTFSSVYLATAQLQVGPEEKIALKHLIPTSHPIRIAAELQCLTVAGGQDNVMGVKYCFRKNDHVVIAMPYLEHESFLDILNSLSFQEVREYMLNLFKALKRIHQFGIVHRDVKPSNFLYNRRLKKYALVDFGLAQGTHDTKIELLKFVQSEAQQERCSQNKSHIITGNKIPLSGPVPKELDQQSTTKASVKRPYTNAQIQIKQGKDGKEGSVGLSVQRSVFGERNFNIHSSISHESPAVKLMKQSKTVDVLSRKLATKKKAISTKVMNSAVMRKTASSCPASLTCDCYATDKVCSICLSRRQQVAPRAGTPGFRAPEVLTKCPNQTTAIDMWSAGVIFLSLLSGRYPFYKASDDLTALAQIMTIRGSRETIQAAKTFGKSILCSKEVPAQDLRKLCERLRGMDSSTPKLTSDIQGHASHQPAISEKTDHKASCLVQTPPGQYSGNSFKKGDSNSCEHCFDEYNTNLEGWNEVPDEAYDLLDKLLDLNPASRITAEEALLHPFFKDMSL
UniProt Q86YS7, sequence (Q86YS7 whole entry, looked up): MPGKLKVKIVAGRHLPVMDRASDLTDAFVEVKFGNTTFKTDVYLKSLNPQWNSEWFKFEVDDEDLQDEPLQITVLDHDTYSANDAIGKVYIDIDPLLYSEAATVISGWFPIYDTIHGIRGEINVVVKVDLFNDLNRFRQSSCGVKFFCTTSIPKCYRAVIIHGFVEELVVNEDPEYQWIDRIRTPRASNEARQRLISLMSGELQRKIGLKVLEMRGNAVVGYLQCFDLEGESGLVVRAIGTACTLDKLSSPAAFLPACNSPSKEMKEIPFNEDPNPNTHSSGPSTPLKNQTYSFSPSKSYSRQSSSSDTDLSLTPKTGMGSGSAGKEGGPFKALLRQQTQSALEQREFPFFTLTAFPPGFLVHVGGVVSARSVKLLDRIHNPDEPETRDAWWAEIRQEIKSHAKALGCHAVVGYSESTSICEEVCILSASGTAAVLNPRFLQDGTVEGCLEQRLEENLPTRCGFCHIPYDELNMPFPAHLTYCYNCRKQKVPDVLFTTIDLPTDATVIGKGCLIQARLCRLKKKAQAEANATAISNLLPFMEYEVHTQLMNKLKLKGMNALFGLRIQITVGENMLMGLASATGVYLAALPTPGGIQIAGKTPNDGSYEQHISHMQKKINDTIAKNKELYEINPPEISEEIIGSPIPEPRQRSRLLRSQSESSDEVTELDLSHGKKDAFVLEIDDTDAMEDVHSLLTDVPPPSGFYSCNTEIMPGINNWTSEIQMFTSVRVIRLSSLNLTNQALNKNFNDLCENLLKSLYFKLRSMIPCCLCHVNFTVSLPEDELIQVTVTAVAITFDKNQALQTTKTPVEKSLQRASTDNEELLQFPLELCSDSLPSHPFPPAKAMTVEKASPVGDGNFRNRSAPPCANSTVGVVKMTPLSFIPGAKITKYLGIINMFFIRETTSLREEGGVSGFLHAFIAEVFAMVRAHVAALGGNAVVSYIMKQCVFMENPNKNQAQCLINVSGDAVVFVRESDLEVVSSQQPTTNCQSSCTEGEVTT
UniProt Q9H257, sequence (Q9H257 whole entry, looked up): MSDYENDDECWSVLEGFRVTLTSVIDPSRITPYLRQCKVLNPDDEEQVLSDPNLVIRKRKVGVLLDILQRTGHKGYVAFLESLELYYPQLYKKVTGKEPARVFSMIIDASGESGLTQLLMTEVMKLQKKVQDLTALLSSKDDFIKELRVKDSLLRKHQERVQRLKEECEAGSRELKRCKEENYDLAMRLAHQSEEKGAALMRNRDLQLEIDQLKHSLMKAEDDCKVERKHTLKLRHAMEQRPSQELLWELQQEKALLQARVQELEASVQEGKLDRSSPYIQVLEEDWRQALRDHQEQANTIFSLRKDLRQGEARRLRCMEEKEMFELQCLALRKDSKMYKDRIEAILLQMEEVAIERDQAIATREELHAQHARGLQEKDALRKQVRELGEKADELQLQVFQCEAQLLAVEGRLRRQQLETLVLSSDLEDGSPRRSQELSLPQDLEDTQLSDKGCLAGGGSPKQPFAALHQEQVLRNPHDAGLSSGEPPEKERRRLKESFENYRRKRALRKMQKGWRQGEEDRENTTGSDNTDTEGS
UniProt Q13555, sequence (Q13555 whole entry, looked up): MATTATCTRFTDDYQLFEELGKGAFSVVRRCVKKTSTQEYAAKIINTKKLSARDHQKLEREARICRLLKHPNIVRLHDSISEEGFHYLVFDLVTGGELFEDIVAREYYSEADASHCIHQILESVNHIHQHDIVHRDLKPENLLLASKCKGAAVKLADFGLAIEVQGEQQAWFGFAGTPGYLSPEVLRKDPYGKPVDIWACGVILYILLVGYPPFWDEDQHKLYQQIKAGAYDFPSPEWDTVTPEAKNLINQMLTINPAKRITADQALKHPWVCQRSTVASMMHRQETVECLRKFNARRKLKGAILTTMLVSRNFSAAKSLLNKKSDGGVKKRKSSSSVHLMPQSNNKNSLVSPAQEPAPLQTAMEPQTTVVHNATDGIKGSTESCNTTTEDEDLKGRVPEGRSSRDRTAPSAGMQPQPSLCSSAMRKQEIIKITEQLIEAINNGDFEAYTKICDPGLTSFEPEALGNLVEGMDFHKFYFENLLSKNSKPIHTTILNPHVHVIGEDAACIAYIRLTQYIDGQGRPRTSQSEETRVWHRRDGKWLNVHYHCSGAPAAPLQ
UniProt Q9Y2V0, sequence (Q9Y2V0 whole entry, looked up): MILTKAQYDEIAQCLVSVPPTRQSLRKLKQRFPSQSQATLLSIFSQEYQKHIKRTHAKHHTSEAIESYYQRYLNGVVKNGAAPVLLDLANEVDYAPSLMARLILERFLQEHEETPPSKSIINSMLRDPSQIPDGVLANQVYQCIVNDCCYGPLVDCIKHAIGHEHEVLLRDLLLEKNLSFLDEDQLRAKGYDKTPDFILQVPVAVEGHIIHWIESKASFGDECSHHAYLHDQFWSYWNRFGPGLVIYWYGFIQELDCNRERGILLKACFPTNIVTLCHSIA
UniProt Q86WA6, sequence (Q86WA6 whole entry, looked up): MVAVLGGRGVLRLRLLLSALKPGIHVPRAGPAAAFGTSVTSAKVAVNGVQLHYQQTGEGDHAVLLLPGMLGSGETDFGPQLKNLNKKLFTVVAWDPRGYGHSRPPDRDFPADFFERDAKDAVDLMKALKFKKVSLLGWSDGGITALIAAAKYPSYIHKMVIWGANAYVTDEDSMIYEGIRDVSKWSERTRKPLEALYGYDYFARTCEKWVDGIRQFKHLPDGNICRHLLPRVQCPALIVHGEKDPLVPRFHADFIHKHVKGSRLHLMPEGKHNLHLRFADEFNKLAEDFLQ
UniProt P42574, sequence (P42574 whole entry, looked up): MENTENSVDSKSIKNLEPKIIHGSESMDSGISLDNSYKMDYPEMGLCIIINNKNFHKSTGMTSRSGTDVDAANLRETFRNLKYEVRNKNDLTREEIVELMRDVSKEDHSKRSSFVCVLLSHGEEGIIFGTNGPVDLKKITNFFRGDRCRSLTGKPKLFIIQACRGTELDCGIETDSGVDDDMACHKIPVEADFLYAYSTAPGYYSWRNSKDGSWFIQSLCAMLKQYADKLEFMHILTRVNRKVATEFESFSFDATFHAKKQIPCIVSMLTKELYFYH
UniProt Q8WXE1, sequence (Q8WXE1 whole entry, looked up): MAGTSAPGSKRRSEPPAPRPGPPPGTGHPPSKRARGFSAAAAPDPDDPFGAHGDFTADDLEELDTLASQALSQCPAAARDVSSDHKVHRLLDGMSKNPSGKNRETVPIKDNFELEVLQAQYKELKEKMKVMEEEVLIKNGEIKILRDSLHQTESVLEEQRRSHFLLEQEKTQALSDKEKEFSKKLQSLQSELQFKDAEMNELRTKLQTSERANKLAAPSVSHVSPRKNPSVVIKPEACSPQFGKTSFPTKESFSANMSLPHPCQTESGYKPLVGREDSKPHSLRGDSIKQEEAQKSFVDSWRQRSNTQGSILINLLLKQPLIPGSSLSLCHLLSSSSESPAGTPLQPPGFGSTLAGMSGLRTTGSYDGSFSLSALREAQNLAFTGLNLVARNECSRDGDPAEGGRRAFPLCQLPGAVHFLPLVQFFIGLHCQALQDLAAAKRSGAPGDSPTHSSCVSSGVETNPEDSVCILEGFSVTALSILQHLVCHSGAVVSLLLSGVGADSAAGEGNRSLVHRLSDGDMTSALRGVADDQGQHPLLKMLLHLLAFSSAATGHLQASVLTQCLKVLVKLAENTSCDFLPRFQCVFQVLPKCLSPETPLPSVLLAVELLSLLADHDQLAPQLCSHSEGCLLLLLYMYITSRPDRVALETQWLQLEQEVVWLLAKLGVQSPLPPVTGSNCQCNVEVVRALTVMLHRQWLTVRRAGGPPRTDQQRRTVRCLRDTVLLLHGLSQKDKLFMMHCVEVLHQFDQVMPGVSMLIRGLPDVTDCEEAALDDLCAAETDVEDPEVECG
UniProt Q86WR0, sequence (Q86WR0 whole entry, looked up): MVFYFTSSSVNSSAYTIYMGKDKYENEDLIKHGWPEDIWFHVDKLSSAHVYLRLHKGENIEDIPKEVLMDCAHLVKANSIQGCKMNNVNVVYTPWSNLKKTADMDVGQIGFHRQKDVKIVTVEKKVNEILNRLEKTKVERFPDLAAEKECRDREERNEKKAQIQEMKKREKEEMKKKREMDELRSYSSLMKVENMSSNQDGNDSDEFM

Compound in the first experiment: COC(=O)N[C@@H](C)CNc1nccc(-c2cn(C(C)C)nc2-c2cc(Cl)cc(NS(C)(=O)=O)c2F)n1 [encorafenib]
Kind of experiment: log2 fold change, soluble protein after heating vs DMSO (PISA); higher = thermal stabilisation; K562 lysate, 10 uM; active = over 0.2 and 3.5 SD of the protein, either way, in both replicates (recomputed). In a few lines:
(§1)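 The values are log-two fold changes in thermal stability compared with solvent controls and come from duplicates. They were obtained by TMTpro 16plex LC-MS/MS, with channel sums equalised, on the supernatant after 21,000xg for 90 min. That supernatant came from crude K562 extract at 1 mg/mL protein treated with 10 μM compound for 30 min, heated for 3 min across 48°C-58°C, pooled and brought to 0.5% NP-40 at 4°C.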
For CARD9 (UniProt Q9H257), the log2 fold change was -0.06 (inactive).
The same measure, in the same setting: under ATG13 isoform 2 (UniProt O75143) stands 0.054 (inactive); under CCDC25 (UniProt Q86WR0), 0.008 (inactive).
On the same count and under the same terms, as for CCPG1 isoform 5 (UniProt Q9ULG6), the figure is 0.049 (inactive); as for BRAF (UniProt P15056), 0.984 (active); as for CALB2 (UniProt P22676), -0.014 (inactive).
The same measure, in the same setting: as for CES2 isoform 4 (UniProt O00748), the figure is 0.075 (inactive); as for CCDC47 (UniProt Q96A33), -0.045 (inactive).
Regarding CCNB2 (UniProt O95067), the log2 fold change is 0.039 (inactive).
The same measure, in the same setting: under ATP2B4 (UniProt P23634) stands 0.021 (inactive); under CDKN1C (UniProt P49918), -0.037 (inactive).
For ATAD3B (UniProt Q5T9A4), the log2 fold change is 0.016 (inactive).
As to CEP76 (UniProt Q8TAP6), the log2 fold change is -0.006 (inactive).
Still for that read-out and setting: under CDK13 (UniProt Q14004) stands -0.005 (inactive); under C2CD5 isoform 3 (UniProt Q86YS7), 0.054 (inactive).
For the target CDAN1 (UniProt Q8IWY9), the log2 fold change was -0.018 (inactive).
As for ATRIP (UniProt Q8WXE1), the log2 fold change is 0.068 (inactive).
CAMK2G isoform 8 (UniProt Q13555): the log2 fold change was -0.199 (inactive).
The same measure, in the same setting: under CDC16 (UniProt Q13042) stands 0.032 (inactive).
On the same count and under the same terms, under CDC7 (UniProt O00311) stands 0.011 (inactive); under BNIP1 (UniProt Q12981), 0.095 (inactive); under CAD (UniProt P27708), 0.001 (inactive).
On the same count and under the same terms, as for CFDP1 (UniProt Q9UEE9), the figure is 0.005 (inactive); as for C15orf41 (UniProt Q9Y2V0), 0.126 (inactive).
Consider CDC123 (UniProt O75794), for which the log2 fold change was 0.018 (inactive).
As to BMS1 (UniProt Q14692), the log2 fold change was 0.075 (inactive).
On to CCNA2 (UniProt P20248), for which the log2 fold change was 0.005 (inactive).
For ATE1 isoform 2 (UniProt O95260), the log2 fold change is -0.013 (inactive).
Still for that read-out and setting: as for BPHL (UniProt Q86WA6), the figure is -0.002 (inactive).
Same read-out and setting: under ATR (UniProt Q13535) stands 0.045 (inactive); under BORCS5 (UniProt Q969J3), 0.074 (inactive).
The same measure, in the same setting: as for CCNYL1 (UniProt Q8N7R7), the figure is 0.011 (inactive).
As to CBFA2T3 (UniProt O75081), the log2 fold change is 0.056 (inactive).
Still for that read-out and setting: as for ATG7 (UniProt O95352), the figure is 0.021 (inactive).
Consider CAMKK2 (UniProt Q96RR4), for which the log2 fold change was -0.013 (inactive).
Still for that read-out and setting: as for C19orf54 (UniProt Q5BKX5), the figure is 0.024 (inactive); as for ATXN2 (UniProt Q99700), 0.018 (inactive); as for CASP3 (UniProt P42574), 0.011 (inactive).
Regarding CAMKK1 isoform 2 (UniProt Q8N5S9), the log2 fold change was 0.014 (inactive).

Compound in another experiment: COC(=O)[C@H](CCSC)NC(=O)C1=C(C=C(C=C1)NC[C@H](CS)N)C2=CC=CC=C2
The experiment is described as above. In a few lines:
as §1
On to CARD9 (UniProt Q9H257), for which the log2 fold change was 0.068 (inactive).
ATG13 isoform 2 (UniProt O75143): the log2 fold change was -0.045 (inactive).
Consider CCDC25 (UniProt Q86WR0), for which the log2 fold change was 0.083 (inactive).
On the same count and under the same terms, as for CCPG1 isoform 5 (UniProt Q9ULG6), the figure is -0.165 (inactive).
Still for that read-out and setting: as for BRAF (UniProt P15056), the figure is 0.043 (inactive).
Same read-out and setting: as for CALB2 (UniProt P22676), the figure is -0.003 (inactive); as for CES2 isoform 4 (UniProt O00748), 0.01 (inactive); as for CCDC47 (UniProt Q96A33), -0.037 (inactive).
On to CCNB2 (UniProt O95067), for which the log2 fold change is 0.032 (inactive).
For the target ATP2B4 (UniProt P23634), the log2 fold change was -0.041 (inactive).
On the same count and under the same terms, under CDKN1C (UniProt P49918) stands -0.019 (inactive); under ATAD3B (UniProt Q5T9A4), -0.128 (inactive).
On the same count and under the same terms, as for CEP76 (UniProt Q8TAP6), the figure is 0.005 (inactive); as for CDK13 (UniProt Q14004), -0.033 (inactive).
Same read-out and setting: as for C2CD5 isoform 3 (UniProt Q86YS7), the figure is -0.028 (inactive).
Regarding CDAN1 (UniProt Q8IWY9), the log2 fold change was 0.093 (inactive).
On the same count and under the same terms, as for ATRIP (UniProt Q8WXE1), the figure is -0.061 (inactive); as for CAMK2G isoform 8 (UniProt Q13555), -0.007 (inactive).
As for CDC16 (UniProt Q13042), the log2 fold change was -0.133 (inactive).
Same read-out and setting: as for CDC7 (UniProt O00311), the figure is 0.078 (inactive).
The same measure, in the same setting: as for BNIP1 (UniProt Q12981), the figure is -0.037 (inactive); as for CAD (UniProt P27708), 0.067 (inactive); as for CFDP1 (UniProt Q9UEE9), -0.021 (inactive).
On to C15orf41 (UniProt Q9Y2V0), for which the log2 fold change is -0.043 (inactive).
On the same count and under the same terms, under CDC123 (UniProt O75794) stands 0.136 (inactive); under BMS1 (UniProt Q14692), 0.01 (inactive); under CCNA2 (UniProt P20248), -0.012 (inactive).
With ATE1 isoform 2 (UniProt O95260), the log2 fold change was 0.109 (inactive).
The same measure, in the same setting: as for BPHL (UniProt Q86WA6), the figure is 0.004 (inactive); as for ATR (UniProt Q13535), -0.193 (inactive).
Consider BORCS5 (UniProt Q969J3), for which the log2 fold change was -0.09 (inactive).
CCNYL1 (UniProt Q8N7R7): the log2 fold change is 0.032 (inactive).
For the target CBFA2T3 (UniProt O75081), the log2 fold change was 0.037 (inactive).
ATG7 (UniProt O95352): the log2 fold change was -0.031 (inactive).
On the same count and under the same terms, as for CAMKK2 (UniProt Q96RR4), the figure is 0.018 (inactive).
In the case of C19orf54 (UniProt Q5BKX5), the log2 fold change is 0.151 (inactive).
Same read-out and setting: under ATXN2 (UniProt Q99700) stands -0.003 (inactive).
Still for that read-out and setting: as for CASP3 (UniProt P42574), the figure is -0.061 (inactive); as for CAMKK1 isoform 2 (UniProt Q8N5S9), 0.126 (inactive).
